# Results taken from PubChem BioAssay (EPA / NIEHS).
# Results filed as inconclusive are left out. Activity calls are given as the source filed them. The calls were made as follows: active = hit-call score of the fitted dose curve at least 0.9, where 1 is the maximum; inconclusive = response in the unintended direction; inactive = score below 0.9.
# Assays:
# [1] = TOX21_p53_BLA_p2_viability: Viability Assessment in the Tox21 HCT-116 p53 Agonism Beta-lactamase Assay, Phase 2 (AID 2283591);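 also: compound exposure lasted 16 h at 37 °C; actives lower the ATP signal meaning cytotoxicity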
# In short: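 HCT116 p53-bla cells, 4000/well, dosed after 5 h plating (217-fold dilution of DMSO stocks) and incubated 16 h at 37C. Viability taken as cellular ATP by CellTiter-Glo luminescence after 30 min RT; signal loss marks cytotoxicity.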
# [2] = target: Cellular tumor antigen p53 (Homo sapiens) (UniProt P04637); assay: TOX21_p53_BLA_p2_ratio: Tox21 HCT-116 p53 Agonism Beta-lactamase Assay, Ratio, Phase 2 (AID 2283592)
# In short: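 DMSO-normalized, positive-direction endpoint derived from the 460 nm/530 nm FRET ratio in HCT116 p53 beta-lactamase reporter cells exposed 16 h at 37C and loaded with CCF4-AM for 2 h.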
# [3] = TOX21_p53_BLA_p3_viability: Viability Assessment in the Tox21 HCT-116 p53 Agonism Beta-lactamase Assay, Phase 3 (AID 2283593);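 also: cells exposed to compound for 16 h before reading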
# In short: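 HCT116 cells, 4000/well, dosed 5 h after plating by pin transfer (217-fold dilution from DMSO stock) and incubated 16 h at 37C, 5% CO2. Viability read as ATP luminescence with CellTiter-Glo after 30 min at room temperature.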
# [4] = TOX21_p53_BLA_p4_viability: Viability Assessment in the Tox21 HCT-116 p53 Agonism Beta-lactamase Assay, Phase 4 (AID 2283597);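 also: hits lower the luminescence signal meaning cytotoxicity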
# In short: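 In this multiplexed secondary endpoint, HCT116 cells (4000 per well, compound at 5 h, 16 h treatment) received CellTiter-Glo after the beta-lactamase read. Luminescence after 30 min RT reflects ATP, and falling signal marks cytotoxicity.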
# [5] = target: Cellular tumor antigen p53 (Homo sapiens) (UniProt P04637); assay: TOX21_p53_BLA_p5_ratio: Tox21 HCT-116 p53 Agonism Beta-lactamase Assay, Ratio, Phase 5 (AID 2283599)
# In short: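 HCT-116 p53-bla cells (4000/well) plated 5 h, dosed with compound (217-fold DMSO dilution) for 16 h at 37 C; CCF4-AM substrate 2 h at room temperature. Activity is the 460/530 nm emission ratio (405 nm excitation), fitted in gain-of-signal direction versus DMSO.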
# [6] = TOX21_p53_BLA_p5_viability: Viability Assessment in the Tox21 HCT-116 p53 Agonism Beta-lactamase Assay, Phase 5 (AID 2283600)
# In short: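 Here cell health was gauged by ATP levels in wells holding 4000 cells, each treated 16 h with DMSO-delivered compounds at 217-fold dilution; reduced luminescence marked toxicity.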
# [7] = target: Cellular tumor antigen p53 (Homo sapiens) (UniProt P04637); assay: TOX21_p53_BLA_p3_ratio: Tox21 HCT-116 p53 Agonism Beta-lactamase Assay, Ratio, Phase 3 (AID 2283596)
# In short: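 Cells were seeded at 4000/well, rested 5 h at 37C, then dosed with DMSO compound solutions (217-fold dilution) for 16 h. CCF4-AM substrate was loaded for 2 h at room temperature, and the 460/530 nm emission ratio was fitted for gain of signal versus DMSO.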
# [8] = target: Cellular tumor antigen p53 (Homo sapiens) (UniProt P04637); assay: TOX21_p53_BLA_p4_ratio: Tox21 HCT-116 p53 Agonism Beta-lactamase Assay, Ratio, Phase 4 (AID 2283601)
# In short: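 HCT-116 p53 beta-lactamase reporter cells (4000/well) preincubated 5 h, then compound (217-fold dilution of DMSO stock) for 16 h at 37C. CCF4-AM substrate added 2 h at room temperature; 460/530 nm emission ratio fitted upward versus DMSO.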
# [9] = target: Thyroid hormone receptor alpha (Rattus norvegicus) + Thyroid hormone receptor beta (Rattus norvegicus) (UniProt P18113+P63059); assay: TOX21_TR_LUC_GH3_Antagonist_Followup: Tox21 GH3 Thyroid Hormone Receptor Antagonism Luciferase Follow-Up Assay (AID 2283942)
# In short: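 Luminescence read-out (ONE-Glo, 30 min at room temperature) in GH3 reporter cells challenged with 1.0 nM T3 final. Compounds ran at 92 uM to 5nM over 15 concentrations for 24 h; DMSO served as negative control and baseline.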
# THRB (gene 7068) [10] = target: THRB (gene 7068) (UniProt P10828); assay: TOX21_TRB_BLA_Antagonist_Followup_ratio: Tox21 Thyroid Hormone Receptor beta Antagonism Beta-lactamase (BLA) Follow-Up Assay, Ratio (AID 2283958)
# In short: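 Cells were plated and allowed to attach for 5 h, then dosed with compounds in DMSO at 11 concentrations for 18 h at 37C. Beta-lactamase reporter activity was measured via CCF4-AM FRET as the 460:530 nm ratio.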
# THRB (gene 7068) [11] = target: THRB (gene 7068) (UniProt P10828); assay: TOX21_TRB_COA_Antagonist_Followup_ratio: Tox21 Thyroid Hormone Receptor beta Antagonism through Coactivator Recruitment Follow-Up Assay, Ratio (AID 2283967)
# In short: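 GST-TRb LBD 5.0 nM + 0.10% BSA, compound added; fluorescein-SRC-2 peptide 200 nM, Tb-anti-GST Ab 2 nM. TR-FRET, ex 340 / em 520:495 ratio. Norm: DMSO 0%, T3 100%.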
# [12] = TOX21_TR_RXR_BLA_Antagonist_Followup_viability: Viability Assessment in the Tox21 Thyroid Hormone Receptor beta Retinoid X Receptor alpha (RXRa) Antagonism Beta-lactamase (BLA) Follow-Up Assay (AID 2283979)
# In short: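 RXRa-bla HEK293T cells (2,500/well, phenol red-free DMEM, 2% charcoal-stripped FBS) were attached 5 h, then exposed to compounds at 11 concentrations in triplicate for 16 h at 37C. Viability measured by CellTiter-Glo ATP luminescence, bidirectional fitting versus DMSO.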
# Sequence of Cellular tumor antigen p53 (Homo sapiens) (P04637 whole entry, looked up): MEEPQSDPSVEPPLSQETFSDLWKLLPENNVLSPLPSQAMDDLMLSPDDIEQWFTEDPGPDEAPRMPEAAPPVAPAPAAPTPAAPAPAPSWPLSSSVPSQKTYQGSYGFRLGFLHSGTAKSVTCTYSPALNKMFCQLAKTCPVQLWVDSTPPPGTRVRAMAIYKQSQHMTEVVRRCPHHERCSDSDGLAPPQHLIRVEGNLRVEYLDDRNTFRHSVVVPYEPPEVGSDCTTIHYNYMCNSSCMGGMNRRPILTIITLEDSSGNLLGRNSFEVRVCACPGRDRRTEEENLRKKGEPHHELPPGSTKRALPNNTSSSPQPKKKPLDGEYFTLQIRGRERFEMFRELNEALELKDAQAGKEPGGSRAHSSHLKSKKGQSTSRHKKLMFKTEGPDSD
# Sequence of THRB (gene 7068) (P10828 whole entry, looked up, the tested form may be a part): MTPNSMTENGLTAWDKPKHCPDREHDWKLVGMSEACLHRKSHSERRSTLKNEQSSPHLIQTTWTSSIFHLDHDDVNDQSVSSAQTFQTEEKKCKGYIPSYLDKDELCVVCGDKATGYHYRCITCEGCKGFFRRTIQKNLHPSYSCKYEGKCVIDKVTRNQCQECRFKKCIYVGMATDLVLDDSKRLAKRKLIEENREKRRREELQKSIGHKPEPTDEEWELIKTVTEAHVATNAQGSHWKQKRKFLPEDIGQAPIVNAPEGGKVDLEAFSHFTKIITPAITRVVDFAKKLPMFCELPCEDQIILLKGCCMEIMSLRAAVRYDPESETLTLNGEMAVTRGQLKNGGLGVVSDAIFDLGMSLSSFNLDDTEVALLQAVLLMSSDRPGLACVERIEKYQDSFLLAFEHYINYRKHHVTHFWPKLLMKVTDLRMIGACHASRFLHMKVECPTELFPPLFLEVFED
smiles,measurement,setting,value
COc1cc(C(=O)OC(COCCC(C)C)CN2CCOCC2)cc(OC)c1OC (configuration not stated),outcome,[1],inactive
same,outcome,[2],inactive
same,outcome,[3],inactive
same,outcome,[4],inactive
COc1cc(Br)c(C[N+]2(CCOCCC3CCC4CC3C4(C)C)CCOCC2)cc1OC (configuration not stated),outcome,[1],inactive
same,outcome,[2],inactive
same,outcome,[3],inactive
same,outcome,[4],inactive
same,outcome,[5],inactive
same,outcome,[6],inactive
O=C(CCCCC(=O)Nc1c(I)cc(I)c(C(=O)O)c1I)Nc1c(I)cc(I)c(C(=O)O)c1I,outcome,[1],inactive
same,outcome,[2],inactive
same,outcome,[3],inactive
same,outcome,[4],inactive
same,outcome,[5],inactive
CC(=O)Nc1ccn(C2COC(COC(=O)c3ccccc3)O2)c(=O)n1 (configuration not stated),outcome,[1],inactive
same,AC50,[2],5.44 µM (active)
same,outcome,[3],inactive
same,AC50,[7],11.7 µM (active)
same,outcome,[8],inactive
same,outcome,[9],inactive
same,outcome,THRB (gene 7068) [10],inactive
same,outcome,THRB (gene 7068) [11],inactive
same,outcome,[12],inactive
OCC1O[C@@H](O[C@@H]2C(CO)OC(O)C(O)C2O)C(O)C(O)C1O (some centres not stated),outcome,[1],inactive
same,outcome,[2],inactive
same,outcome,[3],inactive
same,outcome,[4],inactive
same,outcome,[5],inactive
same,outcome,[6],inactive
O=C(O)Cc1cccc(-c2cc(CCCCCCc3ccc(O[C@H]4O[C@H](CO)[C@@H](O)[C@H](O)[C@@H]4O)c(-c4cccc(CC(=O)O)c4)c3)ccc2O[C@H]2O[C@H](CO)[C@@H](O)[C@H](O)[C@@H]2O)c1,outcome,[1],inactive
same,outcome,[2],inactive
same,outcome,[3],inactive
same,outcome,[4],inactive
same,outcome,[5],inactive
same,outcome,[6],inactive
O=C(CCCN1CCN(c2ccc(F)cc2)CC1)NC1c2ccccc2CSc2ccccc21 (configuration not stated),outcome,[1],inactive
same,outcome,[2],inactive
same,outcome,[3],inactive
same,outcome,[4],inactive
same,outcome,[5],inactive
same,outcome,[6],inactive
O=P(O)(O)C(Sc1ccc(Cl)cc1)P(=O)(O)O,outcome,[1],inactive
same,outcome,[2],inactive
same,outcome,[3],inactive
same,outcome,[4],inactive
same,outcome,[5],inactive
COc1cc(C)c(Cc2cnc(N)nc2N)cc1OC,outcome,[1],inactive
same,outcome,[2],inactive
same,outcome,[3],inactive
same,outcome,[4],inactive
same,outcome,[5],inactive
CC1(C)S[C@@H]2[C@H](NC(=O)C(C(=O)O)c3ccsc3)C(=O)N2[C@H]1C(=O)O (some centres not stated),outcome,[1],inactive
same,outcome,[2],inactive
same,outcome,[3],inactive
same,outcome,[4],inactive
same,outcome,[5],inactive
same,outcome,[6],inactive
CC1(C)C(=O)C(C)(C)C1=O,outcome,[1],inactive
same,outcome,[2],inactive
same,outcome,[3],inactive
same,outcome,[4],inactive
same,outcome,[5],inactive
same,outcome,[6],inactive
C1CCN(CN2CCCCC2)CC1,outcome,[1],inactive
same,outcome,[2],inactive
same,outcome,[3],inactive
same,outcome,[7],inactive
same,outcome,[8],inactive
C[C@H]1C[C@H]2[C@@H]3CCC4=CC(=O)C=C[C@]4(C)[C@@]3(F)[C@@H](O)C[C@]2(C)[C@@]1(O)C(=O)CCl,outcome,[1],inactive
same,outcome,[2],inactive
same,outcome,[3],inactive
same,outcome,[4],inactive
O=C1OC(=O)c2cc([N+](=O)[O-])ccc21,outcome,[1],inactive
same,outcome,[2],inactive
same,outcome,[3],inactive
same,outcome,[4],inactive
same,outcome,[5],inactive
CC1(C)C2CC[C@]3(C)[C@H](C(=O)C=C4[C@@H]5C[C@@](C)(C(=O)O)CC[C@]5(C)CC[C@]43C)[C@@]2(C)CC[C@@H]1O[C@H]1O[C@H](C(=O)O)[C@@H](O)[C@H](O)[C@H]1O[C@@H]1O[C@H](C(=O)O)[C@@H](O)[C@H](O)[C@H]1O (some centres not stated),outcome,[1],inactive
same,outcome,[2],inactive
same,outcome,[3],inactive
same,outcome,[4],inactive
CCOc1ccc(N=C(C)Nc2ccc(OCC)cc2)cc1,outcome,[1],inactive
same,outcome,[2],inactive
same,outcome,[3],inactive
same,outcome,[4],inactive
same,outcome,[5],inactive
C=C(C)C(=O)OCCN(CC)CC,outcome,[1],inactive
same,outcome,[2],inactive
same,outcome,[3],inactive
same,outcome,[4],inactive
same,outcome,[5],inactive
